GRIN3A LBD mod – modulators (binders) of human NR3A ligand-binding domain. actives 2.5% (n = 340,000). Tm shift relative to glycine control, % at 25 µM. NR3A LBD differential scanning fluorimetry, Tm shift; 0% = protein alone, 100% = glycine-bound protein;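 active means melting temperature shift of at least 10% of the positive control shift, at one fixed dose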
Mdm2 MdmX PPI – human Mdm2/MdmX binding inhibition; inhibition, % at 8 µM; actives 3% (n = 330,000); AID 485346; O15151+Q00987; SaOS-2 split-luciferase Mdm2/MdmX complementation, luminescence;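 active means inhibition of at least 50% at 8 µM in the primary screen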
Target sequence (O15151 whole entry, looked up): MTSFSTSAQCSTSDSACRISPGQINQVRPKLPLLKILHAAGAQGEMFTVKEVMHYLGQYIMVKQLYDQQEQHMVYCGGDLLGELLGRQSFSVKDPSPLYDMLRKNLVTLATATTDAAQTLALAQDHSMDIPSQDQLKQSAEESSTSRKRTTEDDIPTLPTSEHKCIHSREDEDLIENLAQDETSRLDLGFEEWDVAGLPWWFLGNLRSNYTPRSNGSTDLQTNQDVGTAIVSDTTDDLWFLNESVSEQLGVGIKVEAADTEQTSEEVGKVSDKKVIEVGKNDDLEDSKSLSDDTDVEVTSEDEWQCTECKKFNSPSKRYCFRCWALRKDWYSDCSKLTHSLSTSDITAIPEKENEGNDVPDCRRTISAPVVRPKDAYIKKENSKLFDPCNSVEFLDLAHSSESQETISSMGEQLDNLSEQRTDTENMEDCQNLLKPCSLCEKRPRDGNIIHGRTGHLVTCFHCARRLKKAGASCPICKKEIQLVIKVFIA
Target sequence (Q00987 whole entry, looked up): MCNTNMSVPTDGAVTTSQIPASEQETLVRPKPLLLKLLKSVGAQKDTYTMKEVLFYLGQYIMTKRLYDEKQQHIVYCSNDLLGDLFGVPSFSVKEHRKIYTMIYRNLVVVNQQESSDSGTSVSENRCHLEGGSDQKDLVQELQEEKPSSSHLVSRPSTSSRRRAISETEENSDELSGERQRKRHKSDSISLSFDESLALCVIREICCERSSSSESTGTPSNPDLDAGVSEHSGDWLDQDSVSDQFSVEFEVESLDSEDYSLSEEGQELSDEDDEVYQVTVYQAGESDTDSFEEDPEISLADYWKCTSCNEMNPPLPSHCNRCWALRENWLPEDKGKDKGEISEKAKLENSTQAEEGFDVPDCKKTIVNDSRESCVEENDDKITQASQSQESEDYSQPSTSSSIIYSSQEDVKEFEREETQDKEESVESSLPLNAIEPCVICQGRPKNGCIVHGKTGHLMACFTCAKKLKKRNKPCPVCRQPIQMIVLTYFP
CSC inhib – cancer stem cell inhibition | cancer stem cell-like cells viability, luminescence | AID 2717 | actives 1.1% (n = 300,000) | inhibition, % at 7.5 µM; in the data active means inhibition above about 75%; tested in HMLE shEcad cells
Gli-Sufu block – antagonists of Gli-Sufu signaling | Sufu-KO-LIGHT fibroblasts, Gli luciferase reporter luminescence | inhibition, % at 5 µM | actives 0.74% (n = 340,000);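 active means inhibition above about 55%, limit read from the data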
Beta cell apopt – blocks beta cell apoptosis; protection from apoptosis, % (test concentration not listed); actives 0.8% (n = 300,000); INS-1E cytokine-induced death, ATP luminescence, 48 h; percent of positive-control rescue, neutral wells zero;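 active means Every replicate reaches about 75%, or at least half do and their mean reaches it too, limit read from the data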;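 further: higher means more ATP so stronger rescue from cytokine killing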
MPTP block – inhibitors of mitochondrial permeability transition pore. actives 1.4% (n = 360,000). isolated mouse mitochondria, Ca2+ swelling absorbance, 30 min. inhibition, % at 10 µM;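 active means inhibition of 50% or more, scaled per plate between neutral and stimulator controls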
Of the large screens only hits and unclear results are named; the others gave an inactive call. Hits are enriched below; roughly 6.6% of the tested compounds scored in any of these assays.

O=C(Nc1ccc(F)cc1)c1cccnc1	Beta cell apopt 76
CCCCNC(=O)C1(C)CCN1C(=O)c1cc(F)ccc1C (stereo unspecified)	none (no result: GRIN3A LBD mod, Mdm2 MdmX PPI, CSC inhib, Gli-Sufu block, Beta cell apopt)
O=C(CSc1c2c(nc3cc(Cl)ccc13)CCCC2)NCCN1CCOCC1	none
O=[N+]([O-])c1ccccc1N=Nc1ccc(O)cc1O	none (no result: Mdm2 MdmX PPI, CSC inhib, Beta cell apopt)
CCN(CC)CCCNC(=O)c1cc2nc3c(c(C(F)(F)F)n2n1)CCc1ccccc1-3	none (no result: Beta cell apopt)
COc1ccc(N(CC(=O)NC2CCS(=O)(=O)C2)S(=O)(=O)c2ccc(Cl)c(Cl)c2)cc1 (stereo unspecified)	none (no result: CSC inhib, Beta cell apopt)
N#Cc1c(-c2ccccc2)c(-c2ccccc2)nn(CC(=O)NNC(=O)Nc2ccc(Cl)cc2)c1=O	GRIN3A LBD mod 15
CCCn1c(C(C)Nc2nc(-c3ccc(Cl)c([N+](=O)[O-])c3)cs2)nc2ccccc21 (stereo unspecified)	none
Cc1cccc2c(CCNC(=O)c3ccc([N+](=O)[O-])cc3)c[nH]c12	GRIN3A LBD mod 17.8
CC(NS(=O)(=O)c1ccc(OCC(=O)Nc2cccc([N+](=O)[O-])c2)cc1)c1ccccc1 (stereo unspecified)	GRIN3A LBD mod 19 (no result: Mdm2 MdmX PPI)
CCCCn1c(/N=C/c2c[nH]c3ccccc23)nc2ccccc21	GRIN3A LBD mod 23.2
O=C(CSc1ncnc2nc[nH]c12)Nc1nnc(SCc2ccc(Cl)c(Cl)c2)s1	CSC inhib 93.5
CCOc1ccc(C(O)(CCC(C)C)C(CN2CCOCC2)c2ccccc2)cc1 (stereo unspecified)	none
Cc1ccc(C(=O)OCC(=O)NCc2ccco2)cc1	GRIN3A LBD mod 10.2
CCC(=O)NC(NC(=S)Nc1ccccc1Br)C(Cl)(Cl)Cl (stereo unspecified)	none
Oc1ccc(C[C@@H]2CNCCN2CCc2cccc(F)c2)cc1	none
O=C(N/N=C/c1c[nH]c2ccccc12)c1cc(Cl)ccc1O	GRIN3A LBD mod 35.5
O=C(Cn1nnc(-c2ccccc2NC(=O)c2cccs2)n1)Nc1ccccc1	GRIN3A LBD mod 22
COc1ccc(OCC(=O)NS(=O)(=O)c2ccc(Cl)cc2)cc1	none (no result: CSC inhib)
Cc1ccccc1CNC(=O)C(=O)Nc1nccs1	none
O=C1c2ccccc2C(=O)c2c1cccc2N1CCCC1	none (no result: Mdm2 MdmX PPI)
COc1ccc(/C=C2\SC(=S)N(CCCC(=O)Nc3cccc(C(=O)O)c3)C2=O)cc1OC	none
O=C(O)CCCSc1nccn1-c1ccccc1	none
Cc1ccc(S(=O)(=O)Nc2ccc(NC(=O)c3cccs3)cc2)cc1	GRIN3A LBD mod 18
COc1ccc(-c2nnc(Nc3nc4c(OC)cccc4s3)o2)cc1	CSC inhib 81.3 (no result: Mdm2 MdmX PPI)
Cc1c2c(nc3ccccc13)CCC(C)C2 (stereo unspecified)	none
COc1cccc(CNC(=O)COC(=O)CCc2cc(OC)c(OC)c(OC)c2)c1	none
CC(C)Cn1c(O)c(/C=C2\C=NN=C2c2ccccc2)sc1=S	GRIN3A LBD mod 30, CSC inhib 90
Nc1ccccc1C#Cc1ccc([N+](=O)[O-])cc1	none
Cc1ccc(S(=O)(=O)Nc2ccc(Cl)cc2)cc1NC(=O)c1cc2c(s1)CCCC2	GRIN3A LBD mod 12.3
COc1cc(-c2noc(C)c2C#CCO)cc(OC)c1OC	none
CC(=O)Nc1ccc(C(=O)N/N=C/c2cc(Br)cc(Br)c2O)cc1	GRIN3A LBD mod 19
O=C(CNCc1ccc(F)cc1)Nc1ccc(C(=O)N2CCCCC2)cc1	none
Cc1nc(-c2ccc(C(=O)Nc3cccc(Br)c3)cc2)cs1	GRIN3A LBD mod 32 (no result: CSC inhib)
CCOc1cc(-c2nc(-c3ccccc3OC)no2)cc(OCC)c1OCC	GRIN3A LBD mod 11.3
Cc1nc(-c2ccc(NC(=O)c3ccc(Br)o3)cc2)cs1	GRIN3A LBD mod 20
N=C1/C(=C\c2ccc(-c3cccc(Cl)c3)o2)C(=O)N=C2SC=C(c3ccccc3)N12	GRIN3A LBD mod 13
Cc1nnc(SCC(=O)Nc2ccc(-c3nc4ccccc4s3)cc2)s1	GRIN3A LBD mod 30 (no result: Mdm2 MdmX PPI)
COc1cccc(NC(=S)NN2CCN(C)CC2)c1	GRIN3A LBD mod 12.2
CC(Oc1ccc(Cl)cc1Cl)c1nc(-c2ccc(NC(=O)c3cccnc3)cc2)no1 (stereo unspecified)	GRIN3A LBD mod 12, Beta cell apopt 101
CCCCOc1ccc(S(=O)(=O)NNC(=O)c2cc3ccccc3o2)cc1	none
COCCn1c(-c2ccc(Br)cc2)csc1=Nc1cccnc1	none (no result: CSC inhib, Beta cell apopt)
O=C(COc1ccc2c(c1)OCO2)Nc1nncs1	none
CC(C)CNS(=O)(=O)c1ccc(S(=O)(=O)N2CCN(C3CCCC3)CC2)cc1	none
COc1ccc(CC(=O)Nc2ccccc2C(=O)N2CCCC2)cc1	none
Cc1nc(-c2cccc(NC(=O)c3ccc(Br)o3)c2)cs1	none
COc1ccc(N2Cc3ccc(C(=O)N/N=C\c4ccc(O)cc4O)cc3C2)cc1	CSC inhib 91.2 (no result: GRIN3A LBD mod, Gli-Sufu block, MPTP block)
Cc1ccc(C)c(OCCCCn2cnc3ccccc3c2=O)c1	none
N#CCSc1nnc(COc2cccc3ccccc23)n1-c1ccccc1	none (no result: Beta cell apopt)
CC(=O)Nc1ccc(SC[C@H](CC(C)C)N2CCN(CC(C)C)CCC2=O)cc1	GRIN3A LBD mod 13
COc1cc(C(=O)Nc2ccc(O)cc2)ccc1OC(C)=O	GRIN3A LBD mod 32
O=C(NCc1cccnc1)/C(=C\c1ccc(-c2cccc(Cl)c2)o1)S(=O)(=O)c1ccccc1	CSC inhib 101.5, Beta cell apopt 103.8 (no result: Mdm2 MdmX PPI)
Cc1cc(NCc2ccccn2)ccc1Br	GRIN3A LBD mod 11
COc1ccc([C@@H]2Sc3ccccc3NC(=O)[C@@H]2O)cc1	none
Cc1nc(Nc2ccc(S(N)(=O)=O)cc2)sc1C(=O)Nc1ccccc1	GRIN3A LBD mod 33
OC[C@@H]1CN(Cc2ccncc2)C[C@H](n2cnc3c(N4CCOCC4)ncnc32)O1	none (no result: GRIN3A LBD mod, Mdm2 MdmX PPI, CSC inhib, Gli-Sufu block, Beta cell apopt)
Cn1c(SCC(=O)NC2CCCCC2)nnc1-c1cccnc1	none (no result: CSC inhib)
Cc1nn(-c2ccc(F)cc2)c2sc(C(=O)N3CCCCCC3)cc12	none
C#CCOCCOCCOCCNc1nc(N2CCN(C(=O)CCCCCCCCCCNC(=O)Cn3cc(CCCCCN)nn3)CC2)nc(N2CCN(C(=O)CCCCCCCCCCNC(=O)Cn3cc(C[C@@H](C)O)nn3)CC2)n1	GRIN3A LBD mod 30
Cc1cccc(N=C2NN=C(c3c(C)[nH]c4ccccc34)CS2)c1	GRIN3A LBD mod 19
Clc1ccc(Nc2nc(-c3cccnc3)cs2)cc1	GRIN3A LBD mod 13.0
CC(=O)c1c(C(C)=O)c(C)n(-c2nc(-c3cccs3)c(C)s2)c1C	GRIN3A LBD mod 11.6
COC(=O)c1ccc(NCCc2csc(-c3ccc(C)cc3)n2)c([N+](=O)[O-])c1	none

Screens from PubChem BioAssay.
